The values below come from PubChem BioAssay (Tox21).

The target in assay [1] is Thyrotropin receptor (Homo sapiens) (UniProt P16473). In words: qHTS assay to identify small molecule agonists of the thyroid stimulating hormone receptor (TSHR) signaling pathway (AID 1224843; calls by dose curve; also: nearly all actives have a fitted effect of over 45% in size). The method in brief:
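Agonist activity read as cAMP rise via d2/cryptate HTRF competition, 1 h room-temperature detection, in HEK293 cells expressing TSHR. Fifteen-point titrations, each run in triplicate, with a 30 min room-temperature incubation beforehand.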
Background: qHTS replaces the single test concentration by a dilution series.

Assay [2] can be described thus: qHTS assay to identify small molecule agonists of the hypoxia (HIF-1) signaling pathway (AID 1224846; active = well fitted activation curve with a large enough effect in the signal ratio in the repeat runs, not every such curve was filed as active; the % refers to the signal ratio). The method in brief:
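Compounds added to ME-180 cells carrying hypoxia-response-element beta-lactamase reporter (0.5% dialyzed FBS, 5 h preplating), 17 h at 37C; agonist activity detected by CCF4-AM B/G FRET read-out.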

Assay [3] is described as follows: qHTS assay to identify small molecule agonists of H2AX - cell viability counter screen (AID 1224847; calls by dose curve;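 also: wild-type CHO-K1 cells; top concentration of the series differs between compounds; nearly all actives have a fitted effect of over 30% in size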). The method in brief: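 CHO-K1 cells plated overnight at 37C, then exposed 3 h at 37C to compounds at 15 concentrations (0.76% DMSO final). Viability by CellTiter-Glo luminescence after 30 min at room temperature.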
A short description of assay [4]: qHTS assay to identify small molecule antagonists of the estrogen related receptor (ERR) signaling pathway from Tox21 library (AID 1224848). Also: nearly all actives have a fitted effect of over 50% in size. Also: potency is read from the fitted curve at half-maximal effect. The procedure, abridged: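 Luciferase luminescence (ONE-Glo, 30 min room temperature) was the read-out. Cells of the NTP-supplied ERR line, 2,000 per well, were given 6 h at 37 C before compound addition in DMSO and 18 h exposure at 37 C.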

The nature of assay [5]: qHTS assay to identify small molecule agonists of the estrogen related receptor (ERR) signaling pathway from Tox21 library (AID 1224849; calls by dose curve; also: nearly all actives have a fitted effect of over 15% in size). As to conditions: ERR reporter cell line, ONE-Glo luciferase, 18 h; at 92.4 µM (top of the series) unless noted. The procedure, abridged:
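Luminescent agonist read-out (One-Glo, 30-minute room-temperature incubation) following 18-hour compound treatment at 37 C of the ERR cell line, which had been plated 6 hours before dosing.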

A short description of assay [6]: qHTS RealTime-Glo MT Cell Viability Assay in HepG2 cells - 24 hour (AID 1224867). Also: nearly all actives have a fitted effect of over 50% in size. The procedure, abridged:
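Viability was tracked continuously by NanoLuc luminescence from prosubstrate reduced by living HepG2 cells, at successive time points over 40 h of compound exposure. Cells with reagent were preincubated 5 h at 37 °C before compound addition.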

The nature of assay [7]: qHTS RealTime-Glo MT Cell Viability Assay in HEK293 cells - 32 hour (AID 1224868). Also: nearly all actives have a fitted effect of over 50% in size. Also: potency is read from the fitted curve at half-maximal effect. As to activity change, negative = cytotoxic: top concentration of the series differs between compounds. The procedure, abridged: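 Viability tracked continuously by luminescence as live cells reduce a prosubstrate for NanoLuc; HEK293 cells preincubated 5 h, compound-treated at 37 C, and read at 0, 8, 16, 24, 32 and 40 h.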
Assay [8] is described as follows: qHTS assay to identify small molecule agonists of the hypoxia (HIF-1) signaling pathway - cell viability counter screen (AID 1224844; calls by dose curve; also: nearly all actives have a fitted effect of over 50% in size). The method in brief: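 Cytotoxicity measured by CellTiter-Glo ATP luminescence in the wells also read for beta-lactamase signal. Cells were HRE-bla ME-180 (2,000/well, 0.5% dialyzed FBS), exposed to compounds for 17 h at 37C.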
Assay [9] can be described thus: qHTS assay to identify small molecule agonists of H2AX (AID 1224845; active = well fitted activation curve with a large enough effect in the signal ratio in the repeat runs, not every such curve was filed as active; the % refers to the signal ratio). The procedure, abridged:
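Phospho-H2AX Ser139 measured by HTRF (ex 320 nm; em 665 and 620 nm) after 24 hr antibody incubation. Compounds, 15 concentrations, 0.76% DMSO, were applied to CHO-K1 cells for 3hr at 37C before lysis.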

The nature of assay [10]: A CellTox Green Cytotoxicity Assay to monitor cytotoxicity in HEK293 cells - 0 hour (AID 1224869). Also: nearly all actives have a fitted effect of over 50% in size. The procedure, abridged:
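Fluorescence from a DNA-binding dye excluded by viable cells was measured repeatedly in the same HEK293 wells (600 cells/well) during continuous compound exposure at 37 C. Each assay gives one read point: 0, 8, 16, 24, 32 or 40 h.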

Unmarked numbers belong to inactive results. Records with an inconclusive call do not appear. Calls of active or inactive are those of the source. Unless noted, calls follow the shape of the dose curve; as a rule, active = well fitted curve in the direction sought with a large enough effect in the repeat runs; inconclusive = weak or mixed curves; inactive = no such curve, though single readings can be large; an effect the other way counts as inactive or inconclusive.
% is scaled to controls: 0 for no effect and ±100 for the full control effect.

Thyrotropin receptor (Homo sapiens), sequence (P16473 whole entry, looked up): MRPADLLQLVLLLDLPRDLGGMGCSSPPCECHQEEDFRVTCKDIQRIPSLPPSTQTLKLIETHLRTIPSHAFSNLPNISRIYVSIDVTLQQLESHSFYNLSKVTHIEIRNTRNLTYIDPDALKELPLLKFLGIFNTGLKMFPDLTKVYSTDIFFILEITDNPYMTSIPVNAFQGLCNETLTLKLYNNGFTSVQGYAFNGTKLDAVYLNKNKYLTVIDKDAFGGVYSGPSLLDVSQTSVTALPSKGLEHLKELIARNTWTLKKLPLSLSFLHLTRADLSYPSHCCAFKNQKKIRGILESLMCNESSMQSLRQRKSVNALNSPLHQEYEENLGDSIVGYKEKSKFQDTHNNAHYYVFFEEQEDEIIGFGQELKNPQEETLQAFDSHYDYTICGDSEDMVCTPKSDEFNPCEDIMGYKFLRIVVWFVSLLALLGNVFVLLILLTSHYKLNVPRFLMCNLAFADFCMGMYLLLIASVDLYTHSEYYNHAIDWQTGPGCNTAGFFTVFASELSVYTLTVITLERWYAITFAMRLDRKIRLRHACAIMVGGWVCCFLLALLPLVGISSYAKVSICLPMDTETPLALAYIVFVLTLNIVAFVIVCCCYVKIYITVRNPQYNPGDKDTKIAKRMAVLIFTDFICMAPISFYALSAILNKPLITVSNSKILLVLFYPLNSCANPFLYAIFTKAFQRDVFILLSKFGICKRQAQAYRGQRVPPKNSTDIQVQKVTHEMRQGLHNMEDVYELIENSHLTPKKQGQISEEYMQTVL

In the case of `N#C[C@@H]1CC(F)(F)CN1C(=O)CNC1CC2CCC(C1)N2c1ncccn1` (stereo partly drawn), the Potency entry in assay [1], in assay [3] and in [4] was “inactive” each time. For the same compound, the result in [2] and in assay [6] was inactive. In addition, the activity change, positive = activation in assay [5] is -3.52%.
On to `C[C@@H](O)[C@H]1C(=O)N2C(C(=O)O)=C(S[C@@H]3CN[C@H](CNS(N)(=O)=O)C3)[C@H](C)[C@H]12`, for which the Potency entry in assay [1], in assay [3] and in assay [7] was “inactive” in each case. Further, the call in assay [2] and in [6] was inactive.
In the case of `COc1cc(C)c(Cc2cnc(N)nc2N)cc1OC`, the Potency entry in [8], in assay [9], in [3], in assay [4] and in [7] was “inactive” each time. The compound was called inactive in assay [2]. In assay [5], the activity change, positive = activation was -2.44% [at 42.5 µM].
As for `CC(=O)c1cccnc1`, the Potency entry in assay [8], in assay [9], in assay [3], in [4] and in assay [10] was “inactive” in each case. The result in assay [2] and in assay [6] was inactive. For the same compound, the activity change, positive = activation in [5] was 4.95%.
Consider `Cc1nc(C)c(C)nc1C`, for which the Potency entry in assay [1], in assay [3], in assay [4], in assay [7] and in [10] was “inactive” each time. The compound was classed as inactive in assay [2] and in assay [6]. Also, the activity change, positive = activation in assay [5] is -0.837%.
In the case of `COC(=O)C(C)(C)C`, the Potency result in assay [1] and in assay [4] was “inactive” in each case. The compound was classed as inactive in assay [2] and in assay [6]. Also, the activity change, positive = activation in [5] is -7.89%.
Consider `[O-][n+]1ccc(Cl)cc1`, for which the Potency result in assay [8], in assay [9], in [3], in assay [7] and in assay [10] was “inactive” throughout. The call in assay [2] and in assay [6] was inactive.
For the compound `CC1=C(C)C(=O)C(C(CCCCCC(=O)O)c2ccccc2)=C(C)C1=O` (stereo not drawn), the Potency result in assay [8], in assay [9], in assay [3], in assay [7] and in assay [10] was “inactive” throughout. Also, the outcome in assay [2] and in assay [6] was inactive.
With `CC(=O)CC/C=C(\C)CC/C=C(\C)CC/C=C(\C)CCC=C(C)C`, the Potency entry in [8], in assay [9], in [3], in assay [7] and in assay [10] was “inactive” throughout. Moreover, the compound was classed as inactive in assay [2] and in assay [6].
Regarding `Nc1ccc(-c2ccc(F)cc2)cc1`, the Potency entry in assay [8], in assay [9], in assay [4], in assay [7] and in assay [10] was “inactive” throughout. In addition, the outcome in [2] and in [6] was inactive. The activity change, positive = activation in [5] was 52% (active).
Take `CCC(CC)C(=O)O`: the Potency result in assay [8], in [9], in assay [3], in assay [7] and in [10] was “inactive” each time. The compound was called inactive in assay [2] and in assay [6].
With `CC1(COc2ccc(CC3SC(=O)NC3=O)cc2)CCCCC1` (stereo not drawn), the Potency result in [1], in assay [4], in [7] and in assay [10] was “inactive” each time. The result in assay [2] and in [6] was inactive. Further, the activity change, positive = activation in [5] is 7.77% [at 42.5 µM].
Take `O=C(O)c1cc(C(=O)O)c(C(=O)O)cc1C(=O)O`: the Potency result in assay [8], in [9], in assay [3], in [4], in [7] and in assay [10] was “inactive” in each case. The call in assay [2] was inactive. In assay [5], the activity change, positive = activation was 4.66%.
Turning to `Cc1c(Cl)cccc1[N+](=O)[O-]`, the Potency entry in [8], in assay [9], in assay [3], in assay [7] and in [10] was “inactive” each time. For the same compound, the result in assay [2] and in assay [6] was inactive.
With `FC1(F)C(F)(F)C(F)(F)C2(F)C(F)(C1(F)F)C(F)(F)C(F)(F)C1(F)C(F)(F)C(F)(F)C(F)(F)C(F)(F)C12F` (stereo not drawn), the Potency entry in assay [1], in assay [3], in assay [7] and in assay [10] was “inactive” in each case.
With `O=C(OCCCCCOC(=O)c1ccccc1)c1ccccc1`, the Potency entry in assay [8], in [9], in assay [3], in assay [4] and in assay [10] was “inactive” throughout. For the same compound, the call in assay [2] and in assay [6] was inactive. In addition, in assay [5], the activity change, positive = activation is 7.15%.
Take `CCc1c(C)[nH]c2c1C(=O)C(CN1CCOCC1)CC2` (stereo not drawn): the Potency result in [1], in [9], in assay [3] and in assay [10] was “inactive” in each case. Besides, the compound was called inactive in assay [6].
In the case of `COc1ccnc2c1CCCCC2S(=O)c1nc2ccccc2[nH]1` (stereo not drawn), the Potency entry in assay [1] and in [3] was “inactive” in each case. Besides, the outcome in assay [2] was inactive. In addition, the Potency in assay [7] was 7.56 µM (active).
For `CC(=O)Oc1cccc2c1C(=O)c1c(OC(C)=O)cc(C(=O)O)cc1C2=O`, the Potency result in assay [1], in assay [3] and in [7] was “inactive” each time. Besides, the Potency in assay [4] is 23.7 µM (active). Further, the activity change, positive = activation in assay [5] was -46.2% [at 42.5 µM]. In addition, in assay [6], the result was inactive.
Take `CC(C)CCCCCOC(=O)CS`: the Potency result in assay [8], in [9], in [3], in [7] and in assay [10] was “inactive” throughout. Besides, the call in assay [2] and in [6] was inactive.
Turning to `Cc1ccc(NC(=O)c2ccc(CN3CCN(C)CC3)cc2)cc1Nc1nccc(-c2cccnc2)n1`, the Potency result in assay [1], in [9] and in [3] was “inactive” in each case. In addition, the compound was called inactive in assay [6].
Take `C=C(C)C(=O)OCCCCCCCCCCOC(=O)C(=C)C`: the Potency result in [8], in [9], in assay [4] and in assay [10] was “inactive” throughout. In addition, the result in assay [2] and in assay [6] was inactive. In assay [5], the activity change, positive = activation is 1.48%.
Turning to `CO[C@@H]1[C@@H](O[C@@H]2O[C@H](C)[C@@H](O[C@H]3C[C@@](C)(O)[C@@H](O)[C@H](C)O3)[C@H](N(C)C)[C@H]2O)[C@@H](CC=O)C[C@@H](C)[C@@H](O[C@@H]2CC[C@H](N(C)C)[C@@H](C)O2)/C=C/C=C/C[C@@H](C)OC(=O)C[C@H]1OC(C)=O`, the Potency result in assay [9], in assay [3], in assay [7] and in assay [10] was “inactive” in each case. The compound was called inactive in assay [2] and in assay [6].
`O=C(O)CCc1nc2ccccc2[nH]1`: the Potency entry in assay [9], in assay [3], in [7] and in assay [10] was “inactive” throughout. For the same compound, in assay [2], the result was inactive.
As to `CC[C@H](NC(C)C)[C@H](O)c1ccc(O)c2[nH]c(=O)ccc12`, the Potency entry in [8], in [3], in assay [4] and in assay [10] was “inactive” each time. The activity change, positive = activation in assay [5] was 4.6% [at 42.5 µM]. The result in assay [6] was inactive.
As for `N#Cc1ccc(CC(=O)c2cccc(C(F)(F)F)c2)cc1`, the Potency entry in assay [8], in assay [9], in [3] and in assay [10] was “inactive” in each case. Besides, in [5], the activity change, positive = activation was -29.1%. Also, in assay [6], the outcome was inactive.
Turning to `O=C(O)c1ccc2c(c1)nc(C(=O)NC1CCN(C3CC3)CC1)n2Cc1cc(-c2ccc(Cl)s2)on1`, the activity change, negative = cytotoxicity in [3] was -8.48% [at 31.6 µM]; in assay [6], -0.892% [at 15.8 µM]. Also, the activity change, negative = cytotoxic in assay [7] was -0.224% [at 15.8 µM].
`O=C(c1ccc(Cl)cc1)c1ccc(Cl)cc1`: the Potency entry in assay [8], in assay [9], in [7] and in [10] was “inactive” in each case. In addition, the compound was called inactive in assay [2].
